Source: PubChem BioAssay AID493243 (Broad Institute, 2011)
Values without a mark were called inactive. Calls of active or inactive are those of the source. No rule for the calls is given here.

Experiment: GFP fluorescence signal inhibitors, dose response, artefact control, biochemical, plate reader, dry powder (AID 493243)
Details: GFP fluorescence counter-screen; series mostly up to 35 µM; activity change, negative = inhibition: at the top concentration

For `Nc1cn(-c2ccccc2)nc1-c1ccc(F)cc1`, which “activity change, negative = inhibition” value is on record?
The value was 1.12%.

Which AC50 does the source give for `Cn1nc(-c2ccccn2)nc2c(=O)n(C)c(=O)nc1-2` here?
Its AC50 is 0.752 µM (active).

Which AC50 does the source give for `Cc1oc2c(c1C(=O)NCc1cccnc1)C(=O)c1ccccc1C2=O` here?
Its AC50 is 3.57 µM (active).

For `Cc1ccccc1-n1ncc2c([N+](=O)[O-])cc([N+](=O)[O-])cc21`, which AC50 is on record?
Its AC50 is 9.4 µM (active).

Which AC50 does the source give for `Cc1oc2c(c1C(=O)NCc1ccccn1)C(=O)c1ccccc1C2=O` here?
The AC50 was 1.04 µM (active).
